These results are taken from PubChem BioAssay AID2551 (National Center for Advancing Translational Sciences (NCATS), 2010).

About 17,000 (5.5%) of roughly 310,000 compounds were called active. Entries that show only a call come without a potency. Not shown: some 11% with an inconclusive outcome. Calls follow the shape of the dose curve; as a rule, active = well fitted inhibition curve with a large enough effect; inconclusive = small, poorly fitted or top-dose-only effect, or effect the other way; inactive = no such curve, though single readings can be large or run the other way. The sample as a whole holds a higher share of actives than the screen did.
Potency is read from the fitted curve at half-maximal effect.

Sequence of Nuclear receptor ROR-gamma (Mus musculus) (P51450 whole entry, looked up, the tested form may be a part): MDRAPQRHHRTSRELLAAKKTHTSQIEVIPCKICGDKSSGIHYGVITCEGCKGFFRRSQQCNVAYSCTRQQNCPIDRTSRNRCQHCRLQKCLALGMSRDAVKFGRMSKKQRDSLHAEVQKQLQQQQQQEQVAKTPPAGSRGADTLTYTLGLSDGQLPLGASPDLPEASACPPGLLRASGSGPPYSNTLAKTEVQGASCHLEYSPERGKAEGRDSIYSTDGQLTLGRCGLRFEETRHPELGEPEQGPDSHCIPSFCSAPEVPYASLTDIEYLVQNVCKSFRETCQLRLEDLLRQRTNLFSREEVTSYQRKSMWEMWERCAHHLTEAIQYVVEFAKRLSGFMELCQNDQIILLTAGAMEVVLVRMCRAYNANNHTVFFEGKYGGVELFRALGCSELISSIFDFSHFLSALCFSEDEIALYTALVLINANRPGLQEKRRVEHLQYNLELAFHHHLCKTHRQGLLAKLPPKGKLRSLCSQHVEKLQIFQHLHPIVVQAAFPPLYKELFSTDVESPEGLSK

The experiment has as its target Nuclear receptor ROR-gamma (Mus musculus) (UniProt P51450). As to the kind of experiment: qHTS for inhibitors of ROR gamma transcriptional activity. Also: nearly all actives have a fitted effect of over 60% in size. The note with it: Drosophila S2 Gal4-RORgamma UAS-luciferase reporter, 20 h; series mostly up to 53.6 µM. Put shortly: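 Schneider cells (Drosophila), stable Gal4 DBD–ROR gamma + UAS-luc; 1 hr cmpd preincubation; Cu2+ induction 700 uM final; 20 hr ambient; luminescence.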
(Quantitative high-throughput screening tests each substance at several concentrations.)
Turning to `COc1ccc(-c2nnc(SCC(=O)NC3CCCCC3)o2)cc1OC`, the Potency entry is “inactive”.
The value for `COc1ccc(C(=O)ON=C2c3ccccc3-c3ccccc32)cc1OC` was “inactive”.
With `C#CCOc1ccc(/C=C2/C(=O)ON=C2C)cc1OCC` the entry was “inactive”.
With `CN(C)c1nc(Nc2ccc(Cl)c(Cl)c2)nc(N(C)C)n1` the entry was “inactive”; with `O=C(CCc1ccccc1)Nc1ccnn1C1CCN(Cc2ccc(OCCO)cc2)CC1`, “inactive”; with `COc1ccc(/C=C/C(=O)NC(=S)NN2CCCCC2c2cccnc2)cc1` (stereo not drawn), 7.08 µM (active).
Consider `S=C(Nc1cccc(Cl)c1)Nc1ccc2cn[nH]c2c1`, for which the Potency entry was “inactive”.
`Cc1ccc(CN(CC(=O)NCC2CCCO2)S(=O)(=O)c2ccc(C)cc2)cc1` (stereo not drawn): the Potency result is “inactive”.
As for `CN1c2ccccc2-c2nc3ccccc3n2C1c1ccco1` (stereo not drawn), the Potency is 14.1 µM (active).
Take `Cc1ccccc1NC(=O)CCNS(=O)(=O)c1ccc2[nH]c(=O)oc2c1`: the Potency entry is “inactive”.
Regarding `COC(=O)C(NC(C)=O)(Nc1nc2c(s1)CCCC2)C(F)(F)F` (stereo not drawn), the Potency entry was “inactive”.
With `COc1ccc(CCNC(=O)c2cnc(Cl)c(Cl)c2)cc1` the entry was “inactive”; with `C=CCNc1nc(N)c([N+](=O)[O-])c(NC2CCCCC2)n1`, “inactive”.
The value for `COC(=O)c1ccc(COc2ccc(C#N)cc2)o1` was “inactive”; that for `Cc1cccc(C(=O)Nc2ccccc2C(=O)NCc2cccnc2)c1` was “inactive”; that for `COc1cccc(C(=O)Nc2nnc(S(=O)(=O)N3CCCCC3)s2)c1` was “inactive”.
The value for `CN(C)CCCN(C(=O)c1ccc(S(=O)(=O)N2CCCCCC2)cc1)c1nc2ccc(Br)cc2s1` was 2.82 µM (active); that for `CN1/C(=C\C(=O)c2cccnc2Cl)C(C)(C)c2ccccc21` was “inactive”.
As to `COc1ccc(C)cc1Nc1nc(-c2c(C)[nH]c3ccccc23)cs1`, the Potency result was “inactive”.
With `COc1ccc(/C=C/C(=O)Nc2cccnc2)cc1OC` the entry was “inactive”; with `Cc1ccc(S(=O)(=O)N(C)C)cc1NC(=O)COC(=O)C1COc2ccccc2O1` (stereo not drawn), “inactive”.
With `C=CCNC(=O)COc1coc(CN2CCN(Cc3ccccc3)CC2)cc1=O` the entry was “inactive”.
The value for `Cc1cc2occ(CC(=O)NNC(=O)c3ccccc3F)c2cc1C` was “inactive”; that for `COc1ccc(C(=O)NC2CC2)cc1OC1CCN(C/C=C/c2ccccc2)CC1` was “inactive”.
Turning to `Cc1[nH]nc(-c2ccc(OCc3cnn(-c4ccccc4)c3)cc2O)c1Oc1ccc(Cl)cc1`, the Potency is 2.24 µM (active).
On to `COc1cc(C2/C(=C(\O)c3ccc4c(c3)CC(C)O4)C(=O)C(=O)N2c2nnc(C)s2)cc(OC)c1OC` (stereo not drawn), for which the Potency result is “inactive”.
The value for `CN(C)S(=O)(=O)c1cccc(NC(=S)NCc2ccc3c(c2)OCO3)c1` was “inactive”; that for `COC(=O)CN1C(=O)[C@H]2[C@@H](/C=C/c3ccccc3)N3C(=O)CN(Cc4ccccc4)C(=O)[C@@]3(Cc3ccccc3)[C@H]2C1=O` was “inactive”.
`CCCCN1C(=O)C(C)=C(C)C1OCCc1ccc(OC)c(OC)c1` (stereo not drawn): the Potency result is “inactive”.
As to `CC(C)CNC(=O)C(=O)NCC(c1ccc2c(c1)OCO2)N1CCOCC1` (stereo not drawn), the Potency entry is “inactive”.
The value for `Cc1ccc(CC2CC(=O)N(c3cc(C)ccc3C)C2=O)cc1` (stereo not drawn) was “inactive”; that for `CCn1c2ccccc2c2cc(NC(=O)CNC)ccc21` was “inactive”; that for `COc1ccccc1NC(=O)C1=C(C)Nc2nc3ccccc3n2C1c1cccs1` (stereo not drawn) was 11.2 µM (active).
The value for `CCC(C)(C)n1nnnc1C(c1ccc(OC)c(OC)c1)N1CCN(C(=O)c2ccco2)CC1` (stereo not drawn) was “inactive”.
Take `Cc1cc(OCC(=O)Nc2c(C)n(C)n(-c3ccccc3)c2=O)ccc1[N+](=O)[O-]`: the Potency entry was “inactive”.
In the case of `CN(C)CCCNC(=S)N1CCN(c2nc(-c3ccccc3)cs2)CC1`, the Potency result is “inactive”.
As to `NC(=O)c1c(Nc2nc3c(F)cccc3s2)sc2c1CCCC2`, the Potency is 12.6 µM (active).
With `O=C(O)c1ccccc1CSc1nc2ccccc2s1` the entry was “inactive”.
For `O=C(CSc1ccccc1)Nc1nnc(/C=C/c2ccccc2)s1`, the Potency is 20 µM (active).
As to `Cc1cc(NC(=O)Nc2ccc(Cl)cc2)n(-c2ccccc2)n1`, the Potency result was “inactive”.
The value for `Cc1ccc(-c2ccc(/C=C(\C#N)C(N)=S)o2)c([N+](=O)[O-])c1` was 11.2 µM (active); that for `COc1cccc(NC(=O)NCCN2CCCCC2)c1` was “inactive”.
The value for `COC(=O)Nc1ccc(S(=O)(=O)Nc2cc(OC)nc(OC)n2)cc1` was “inactive”; that for `Cc1nc2ccccc2c(=O)n1Cc1ccc([N+](=O)[O-])cc1` was “inactive”; that for `Cc1cccc(-c2c(NC(=O)c3ccco3)oc3ccc(Cl)cc3c2=O)c1` was “inactive”.
As to `CC1(C)Cc2ccccc2/C(=C/C(=O)c2ccccc2)N1`, the Potency entry is “inactive”.
In the case of `Cc1ccc(CNC(=O)CCS(=O)(=O)c2ccc3c(c2)CC(C)N3C(=O)C2CC2)o1` (stereo not drawn), the Potency result is “inactive”.
With `Cc1ccccc1CNC(=O)CCC(=O)N1Cc2ccccc2Oc2ncccc21` the entry was “inactive”.
Regarding `CC(C)[C@H](NC(=O)N1c2ccccc2NC(=O)[C@@H]1C(C)C)C(=O)N[C@H](C(=O)O)c1ccccc1`, the Potency result is “inactive”.
With `O=C(O)c1[nH]c2ccccc2c1C(c1cccc(O)c1)c1c(C(=O)O)[nH]c2ccccc12` the entry was “inactive”.
The value for `CC(C(=O)c1ccc(-c2ccccc2)cc1)[n+]1cccc(Br)c1` (stereo not drawn) was “inactive”; that for `COc1ccc(C(=O)NC2CC2)cc1OC1CCN(Cc2cnn(C)c2)CC1` was “inactive”; that for `Cc1n[nH]c(=O)c2c1nnn2Cc1ccc(F)cc1` was “inactive”.
Consider `Cc1cc(N/N=C/c2ccccc2F)c2ccccc2n1`, for which the Potency result was “inactive”.
With `Cc1cc(C(C)(C)C)n2nc(C)c(-c3ccccc3)c2n1` the entry was “inactive”.
With `C[C@H](NC(=O)C1CC(=O)N(c2ccc3c(c2)OCCO3)C1)C(=O)N1CCC(C(=O)O)CC1` (stereo partly drawn) the entry was “inactive”; with `O=C(O)c1c(NC(=O)N2CCCC2)sc2c1CCCC2`, “inactive”; with `COC(=O)c1ccc2c(=O)n(CCN3CCOCC3)c(SCC(=O)Nc3cccc(OC)c3)nc2c1`, “inactive”.
With `Cc1cc(F)ccc1NC(=S)NCCc1ccccc1` the figure was 5.62 µM (active); with `O=C(CN1CCN(C(=O)C2CCCO2)CC1)Nc1c(Cl)cccc1Cl` (stereo not drawn), “inactive”.
For the compound `CC(CCc1ccc(O)cc1)NCc1ccc(Cl)cc1Cl` (stereo not drawn), the Potency result is “inactive”.
The value for `CSCC[C@H](NC(=O)N1CCn2c1nc1ccccc12)C(=O)NC1CCCCC1` was “inactive”.
With `CC1=CC(C)(C)Nc2ccc(OC(=O)C(Cc3ccccc3)N3C(=O)C4CCCCC4C3=O)cc21` (stereo not drawn) the entry was “inactive”.
With `O=C(NCCc1c[nH]c2ccccc12)C1CCN(Cc2ccc(Br)cc2)CC1` the entry was “inactive”; with `O=C(NCCN1CCCC(O)C1)c1cc(COc2c(F)cccc2F)on1` (stereo not drawn), “inactive”; with `Fc1ccc(COc2cccc(-c3n[nH]c(=S)o3)c2)cc1`, 11.2 µM (active).
For `O=C(CCN1C(=O)[C@@H]2Cc3ccccc3CN2C1=O)NCc1ccccc1`, the Potency result is “inactive”.
With `COc1ccc(C2(C)NC(=O)N(CC(=O)c3ccc4c(c3)OCO4)C2=O)cc1` (stereo not drawn) the entry was “inactive”.
The value for `O=C(NCc1cccs1)c1ccc(CS(=O)Cc2ccccc2Cl)o1` (stereo not drawn) was “inactive”; that for `COc1ccc(-n2cnnc2SCC(=O)Nc2cccc(S(N)(=O)=O)c2)cc1` was “inactive”; that for `CC(C)CCn1c(=O)c2c(nc3n2CCCN3Cc2ccccc2)n(C)c1=O` was “inactive”.
With `CCOC(=O)C1=C(C)Nc2nc3ccccc3n2C1c1cccs1` (stereo not drawn) the figure was 5.62 µM (active).
In the case of `S=c1[nH]c(-c2cccs2)cn1-c1ccccc1`, the Potency was 5.01 µM (active).
